This note sets out measurements from PubChem BioAssay (NCI).

Compounds without any hit were thinned out: in the full panel of roughly 83,000, 20% have a hit.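 The endpoint reported here, percent growth, reads 100 for growth as untreated, 0 for no net growth and -100 for all cells dead.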 Values without a mark were called inactive. Calls of active or inactive are those of the source. The calls were made as follows: active = growth percent below 10; inactive = the rest.

Test in all cases: NCI-60 one-dose screen, 48 h (100 = growth as untreated, 0 = no growth, -100 = all killed)
Conditions in all cases: 10 µM unless noted

The test system of experiment [1] is SK-MEL-2 melanoma.
Experiment [2] relates to EKVX NSCLC.
The subject of experiment [3] is SN12C renal.
The test system of experiment [4] is UO-31 renal.
Experiment [5] relates to TK-10 renal.
Experiment [6] deals with ACHN renal.
For experiment [7], the system named is CAKI-1 renal.
Experiment [8] has as its system A498 renal.
For experiment [9], the system named is CCRF-CEM leukemia.
Experiment [10] deals with MOLT-4 leukemia.
The subject of experiment [11] is SR leukemia.
For experiment [12], the system named is OVCAR-8 ovarian.
In experiment [13] the test system is OVCAR-5 ovarian.
The test system of experiment [14] is OVCAR-4 ovarian.
Experiment [15] concerns SK-OV-3 ovarian.
Experiment [16] relates to IGROV1 ovarian.
Experiment [17] deals with OVCAR-3 ovarian.
Experiment [18] has as its system HS 578T breast.
The test system of experiment [19] is NCI/ADR-RES ovarian.

For `C/C=C(\C)C(=O)N[C@H]1[C@@H](OC(C)=O)C[C@]2(C)C3CC[C@@]4(C)C(CC[C@@H]4C(C)N(C)C)C3CCC2[C@H]1O` (some centres not stated), the growth in experiment [1] was 97.2%; in experiment [2], 62.7%; in experiment [3] it was 75.3%; in experiment [4] it was 10.5%; in experiment [5] it was 65.5%; in [6], 67.9%. Further, the growth was 65.6% in [7]; 85.8% in [8]; 39.7% in experiment [9]; 65.6% in experiment [10]; 51% in experiment [11]; 78.6% in experiment [12]. The growth in experiment [13] was 96.7%; in [14] it was 15.3%; in experiment [15], 93.6%; in experiment [16], 66.4%; in experiment [17], 74.9%; in experiment [18] it was 88.6%. Moreover, the growth in [19] is 67.9%.
With `O=C(CCN1C(=O)/C(=C/c2ccc(O)cc2)SC1=S)Nc1ccc(Cl)cc1`, the growth is 108% in experiment [1]; 95.8% in experiment [2]; 91.7% in [3]; 6.22% (active) in experiment [4]; 108% in experiment [5]; 84% in [6]. In addition, the growth in experiment [7] was 92.5%; in experiment [8], 95%; in experiment [9] it was 46.7%; in experiment [10], 84.7%; in [11], 110%; in experiment [12], 97%. For the same compound, the growth in experiment [13] is 95.6%; in experiment [14] it was 91.1%; in [15], 71.8%; in [16], 79.7%; in experiment [17], 99.4%; in [18], 92.8%. Also, the growth in experiment [19] was 104%.
`CCCCOc1nc2c(C)cccc2cc1-c1cc(-c2ccc(Cl)cc2)nc(-c2ccc(Cl)cc2)c1`: the growth in experiment [1] was 102%; in experiment [2] it was 101%; in experiment [3], 96%; in experiment [4], 95.6%; in experiment [5] it was 108%; in experiment [6], 101%. For the same compound, the growth is 93.9% in [7]; 90.4% in [8]; 103% in [9]; 103% in [10]; 92.2% in experiment [11]; 97.4% in experiment [12]. The growth in experiment [13] was 96.6%; in experiment [14] it was 110%; in experiment [15], 103%; in experiment [16] it was 105%; in [17] it was 111%; in [18], 92.4%. The growth in experiment [19] was 108%.
For the compound `Cc1cc(-c2cc(C)c(N)cc2C)c(C)cc1N`, the growth in experiment [1] was 90.5%; in [2] it was 115%; in [3], 89.9%; in experiment [4], 78.7%; in experiment [5], 101%; in experiment [6], 92.8%. The growth was 87.3% in experiment [7]; 105% in [8]; 89.8% in experiment [9]; 100% in [10]; 45.5% in experiment [11]; 103% in experiment [12]. Besides, the growth in experiment [13] is 97.2%; in [14], 117%; in experiment [15] it was 95.7%; in experiment [16], 109%; in experiment [17], 107%; in [18], 107%. Also, the growth in [19] was 100%.
As for `CCOC(=O)CCN(C(=O)Nc1ccccc1)C1CCCCC1`, the growth in [1] was 119%; in [2] it was 101%; in [3] it was 117%; in [4] it was 118%; in [5], 120%; in [6], 110%. Further, the growth is 110% in [7]; 109% in experiment [8]; 107% in [9]; 93.8% in experiment [10]; 129% in experiment [11]; 128% in experiment [12]. The growth in experiment [13] is 87.4%; in experiment [14], 113%; in experiment [15] it was 112%; in experiment [16], 93.2%; in experiment [17] it was 118%; in experiment [18], 107%. In [19], the growth was 106%.
In the case of `Cc1cccc2c3c(sc12)C(c1ccc(Cl)cc1)C(C#N)=C(/N=C/c1ccc(Cl)cc1)O3` (configuration not stated), the growth in experiment [1] is 43%; in [2], 46.5%; in experiment [3], 27.3%; in experiment [4] it was 37.9%; in experiment [5], 74.8%; in experiment [6] it was 25.9%. Also, the growth was 5.67% (active) in experiment [7]; -4.07% (active) in [8]; 5.88% (active) in experiment [9]; 14.2% in experiment [10]; 24.1% in [11]; 25% in experiment [12]. Further, the growth is 24.6% in experiment [13]; 52.9% in experiment [14]; 59% in [15]; 21.9% in [16]; -2.5% (active) in experiment [17]; 14.3% in [18]. Moreover, in experiment [19], the growth was 9.29% (active).
For `CN(C)CCS(=O)(=O)Nc1cc(-c2ccc3ncc(C#N)c(Nc4ccc(F)c(Cl)c4)c3c2)cnc1Cl`, the growth in [1] was -40.4% (active); in experiment [2], -43.5% (active); in experiment [3], 0.75% (active); in experiment [4], -55.5% (active); in experiment [5], -35.5% (active); in experiment [6], 8.58% (active). Further, the growth in experiment [7] is -42.3% (active); in experiment [8], -49.9% (active); in experiment [9] it was 1.06% (active); in [10], -25.9% (active); in experiment [11], -12.5% (active); in experiment [12] it was -10.8% (active). Besides, the growth is -43.8% (active) in [13]; -5.26% (active) in [14]; -35.1% (active) in experiment [15]; -43.3% (active) in experiment [16]; -59.8% (active) in [17]; -10.5% (active) in [18]. Further, in experiment [19], the growth is 63.7%.
For the compound `COc1cc(C2CC(c3ccc(N(C)C)cc3)=NN2C(C)=O)cc(OC)c1OC` (configuration not stated), the growth is 37.1% in experiment [1]; 44.3% in [2]; 37.7% in experiment [3]; 45.7% in experiment [4]; 63.4% in experiment [5]; 44.9% in [6]. Moreover, the growth is 27% in experiment [7]; -1.88% (active) in experiment [8]; 11.8% in experiment [9]; 11.6% in [10]; -17.2% (active) in experiment [11]; 38.9% in experiment [12]. For the same compound, the growth in experiment [13] is 54.5%; in [14] it was 51.5%; in experiment [15], 24.9%; in experiment [16], 30.4%; in experiment [17], -38.2% (active); in experiment [18], 0.792% (active). Also, the growth in [19] was -24.4% (active).
